Experimental data: PubChem BioAssay (NCATS)
Inconclusive results are not listed. Activity calls are given as the source filed them. Unless noted, the call rests on the fitted dose curve; in most records, active means well fitted curve in the direction sought with a large enough effect; inconclusive means small, poorly fitted or top-dose-only effect, or another doubt; inactive means no such curve, though single readings can be large; an effect the other way counts as inactive or inconclusive.

Legend:
[1] = molecular target: Ferritin light chain (Equus caballus) (UniProt P02791); assay: qHTS Validation Assay for Identification of Novel General Anesthetics (AID 2323); further: series mostly up to about 77 µM
Summary of the method: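 Apoferritin from horse spleen (10 uM) was mixed with 1-aminoanthracene at 50% saturation in PBS, then compounds were added. After 10 min at room temperature, fluorescence was read (ex 380 nm, em 535 nm) and normalized to free-probe and complex controls.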

[2] = molecular target: ATP-dependent DNA helicase Q1 (Homo sapiens) (UniProt P46063); assay: qHTS Validation Assay for Inhibitors of RecQ-Like Dna Helicase 1 (RECQ1) (AID 2353)
Summary of the method: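 RECQ1T1 50 nM; forked duplex (20 bp + 30-nt ss tails) 200 nM, ATP 2 mM final; pH 8.0, 2 mM MgCl2, 2.5 ug/ml poly(dI-dC); 15 min compound preincubation; discontinuous kinetic read over 2 h at RT.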

[3] = Cytometric Cell-Based qHTS for Inhibitors of the mTORC1 Signaling Pathway in MEF (Tsc2-/-, p53-/-) Cells (AID 2660);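 further: Tsc2 and p53 null MEFs carrying empty vector with compound for 24 h; percent of cells above a phospho-rpS6 to PI ratio cutoff in each well; series mostly up to about 38 µM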
Summary of the method: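 Immunofluorescence qHTS of rpS6 Ser235/236 phosphorylation: MEFs (Tsc2-/-, p53-/-) treated 24 h, 37 C, in DMEM + 10% FBS. Alexa-488 signal normalized to PI count, referenced to rapamycin (7.5 nM) and DMSO; PI cell number recorded for viability.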

[4] = High Content Imaging Cell-Based qHTS for Inhibitors of the mTORC1 Signaling Pathway in MEF (Tsc2-/-, p53-/-) Cells (AID 2666);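 further: percent of cells scored positive for phospho-rpS6 Ser235/236 immunostaining by imaging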
Summary of the method: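 Inhibition of rpS6 phosphorylation is measured by immunofluorescence imaging in empty-vector Tsc2-/-, p53-/- mouse embryonic fibroblasts after 24 hrs compound exposure at 37 degree Celsius. Results are reported as % positive cells per well.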

[5] = High Content Imaging Cell-Based qHTS for Inhibitors of the mTORC1 Signaling Pathway in MEF Cells (AID 2667);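 further: Tsc2-/- p53-/- MEFs stably re-expressing wild-type Tsc2 exposed 24 h; series mostly up to about 38 µM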
Summary of the method: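 Fixed-cell imaging of phospho-S6 (Ser235/236, Alexa-488) after 24 hrs of compound treatment at 37 degree Celsius. Signal was normalized to Hoechst, and thresholds from the highest and lowest wells split cells into % active versus % non-active.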

[6] = Cytometry Cell-Based qHTS for Inhibitors of the mTORC1 Signaling Pathway in MEF cells (AID 2668);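 further: Tsc2-/- p53-/- mouse embryonic fibroblasts stably re-expressing wild-type Tsc2; percent cells positive for phospho-rpS6 Ser235/236 relative to propidium iodide stain; series mostly up to about 38 µM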
Summary of the method: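 Pathway inhibition in WT Tsc2-rescued Tsc2-/-, p53-/- MEFs is measured as the Alexa-488 phospho-rpS6 to propidium iodide intensity ratio after 24 hrs of compound at 37 degree Celsius. PI-stained cell number gives viability.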

[7] = Validation screen for small molecules that induce DNA re-replication in MCF 10A normal breast cells (AID 463097); further: nearly all actives have a fitted effect of over 60% in size
Summary of the method: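 DNA re-replication was detected as a rise in nuclei with elevated Hoechst fluorescence after a 48 hr compound exposure of MCF 10A cells at 37 C.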

[8] = molecular target: Ubiquitin carboxyl-terminal hydrolase 2 (Homo sapiens) (UniProt O75604); assay: qHTS Validation Assay for Inhibitors of Ubiquitin-specific Protease USP2a Using CHOP2 as the Reporter (AID 463106)
Summary of the method: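 Inhibition is expressed relative to NEM as the full-inhibition control, with concentration-response curves classed by fit quality, magnitude and activity. Enzyme (USP2 core, 10nM) meets 25nM Ub-CHOP2 after compound preincubation; readings are taken at 60min.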

[9] = molecular target: DNA polymerase III PolC-type (Bacillus subtilis (strain 168)) (UniProt P13267); assay: qHTS Validation Assay for the Inhibitors of DNA Replication in Gram-Positive Bacteria (AID 485295);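 further: reconstituted holoenzyme with PolC plus beta clamp SSB and primase; PicoGreen fluorescence of double-stranded DNA made on primed circular M13 template; series mostly up to about 57 µM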
Summary of the method: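 Primed replication of single-stranded M13Gori by a four-protein B. subtilis holoenzyme is measured at room temperature. Double-stranded product is quantified by PicoGreen fluorescence after an EDTA stop; inhibition is scaled between DMSO and EDTA controls.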

[10] = molecular target: Tumor susceptibility gene 101 protein (Homo sapiens) (UniProt Q99816); assay: qHTS Validation Assay for Iinhibitors of HIV-1 Budding by Blocking the Interaction of PTAP/TSG101 (AID 485342; calls by dose curve)
Summary of the method: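 Fluorescence anisotropy measured PTAP-Tsg101 interaction. Final concentrations were 10 uM protein domain and 50 nM labeled peptide, equilibrated 20 min at room temperature.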

[11] = qHTS Validation Assay to Find Inhibitors of Chronic Active B-Cell Receptor Signaling (AID 485345; active means well fitted curve in the direction sought with a large enough effect in the main read-out, with a control signal flat, not every such curve was filed as active)
Summary of the method: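 TMD8 ABC-DLBCL cells with dox-inducible green luciferase–IκBα fusion and red native luciferase; compounds 46 uM–3 nM, 4 h at 37C with doxycycline in 0.5% FBS IMDM. Green/red ratio normalized to basal and 10 uM MG-132.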

[12] = Quantitative high throughput screen for delayed death inhibitors of the malarial parasite plastid, 96 hour incubation (AID 488745);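 further: luciferase-expressing P. falciparum in erythrocytes at 2% hematocrit and 0.1% parasitemia; series mostly up to about 29 µM; nearly all actives have a fitted effect of over 70% in size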
Summary of the method: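 Luciferase-expressing P. falciparum, infected RBCs 2% Hct/0.1% parasitemia (final); 96 h cpd exposure, 37 C, 5% CO2; RPMI 1640 + 0.5% Albumax, bicarbonate, gentamycin. Readout: luminescence loss = growth inhibition.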

[13] = Quantitative high throughput screen for delayed death inhibitors of the malarial parasite plastid, 48 hour incubation (AID 488752); further: nearly all actives have a fitted effect of over 65% in size
Summary of the method: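 Luciferase-expressing P. falciparum in RBCs, 2% Hct, 0.1% parasitemia final; RPMI 1640 + 0.5% Albumax; 48 h, 37 C, 5% CO2; luminescence readout, signal drop = growth inhibition.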

[14] = molecular target: Thioredoxin reductase 1, cytoplasmic (Rattus norvegicus) (UniProt O89049); assay: qHTS Assay for Inhibitors of Mammalian Selenoprotein Thioredoxin Reductase 1 (TrxR1) (AID 488773); conditions: Potency: inhibition;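 further: drop in NADPH fluorescence over an 8 min run after selenite addition; series mostly up to about 57 µM; nearly all actives have a fitted effect of over 40% in size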
Summary of the method: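 Inhibition is scored from the loss of NADPH fluorescence between first and last reads of an 8-min kinetic run. Selenite (400 uM) was the substrate, added after 15 min compound preincubation at room temperature.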

[15] = molecular target: Flap endonuclease 1 (Homo sapiens) (UniProt P39748); assay: qHTS Validation Assay for the Inhibitors of Human Flap endonuclease 1 (FEN1) (AID 488816)
Summary of the method: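 Steps: add FEN1 (10 nM reagent) or buffer only; pin compounds; hold 15 min at room temperature; start with substrate, 50 nM final; read at 0 and 15 min; correct, normalize and fit a four-parameter Hill curve.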

[16] = molecular target: M-phase phosphoprotein 8 (Homo sapiens) (UniProt Q99549); assay: qHTS Validation Assay for Inhibitors for MPP8 Chromodomain Interactions with Methylated Histone Tails (AID 488949);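 further: AlphaScreen signal from MPP8 chromodomain bound to biotinylated H3K9me3 peptide; top concentration of the series differs between compounds; nearly all actives have a fitted effect of over 55% in size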
Summary of the method: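 Disruption of the preformed MPP8–trimethyl-H3K9 peptide complex (both 50 nM, 30 min, RT) is measured after 30 min compound exposure, using AlphaScreen proximity beads; aurintricarboxylic acid titration serves as plate control.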

[17] = molecular target: Beta-2 adrenergic receptor (Homo sapiens) (UniProt P07550); assay: qHTS validation assay of beta-arrestin-biased ligands of beta2-adrenergic receptor (AID 485366)
Summary of the method: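 Agonism was measured as beta-arrestin recruitment to recombinant beta2-AR, releasing tTA to drive luciferase. Cells were exposed for 18 hr at 37 degrees C to a series up to 46 microM. %Activity from corrected luminescence gave concentration-response curves.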

[18] = molecular target: ATP-dependent 6-phosphofructokinase (Trypanosoma brucei brucei) (UniProt O15648); assay: qHTS Validation Assay to Find Inhibitors of T. brucei phosphofructokinase (AID 485368); conditions: outcome: dose series up to 57.5 µM
Summary of the method: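 ADP-Glo luminescence, two-step: residual ATP depleted, then ADP converted to ATP for luciferase. Enzyme 1.25 nM, F6P 0.5 mM, ATP 0.1 mM, pH 8.0 TEA buffer, 45 min RT. Curves fitted and classed by quality and efficacy.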

[19] = molecular target: Thioredoxin reductase 1, cytoplasmic (Rattus norvegicus) (UniProt O89049); assay: qHTS Assay for Substrates of Mammalian Selenoprotein Thioredoxin Reductase 1 (TrxR1) (AID 488772);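 further: series mostly up to about 57 µM; a drop in NADPH fluorescence below the no-compound background marks a TrxR1 substrate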
Summary of the method: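 In this dual-purpose format, potential substrates are identified from the first fluorescence read after selenite addition, not from the 8-minute delta. Rat enzyme is preincubated with NADPH and then with compound at ~22 deg C.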

Measured: Potency

Tumor susceptibility gene 101 protein (Homo sapiens), sequence (Q99816 whole entry, looked up, the tested form may be a part): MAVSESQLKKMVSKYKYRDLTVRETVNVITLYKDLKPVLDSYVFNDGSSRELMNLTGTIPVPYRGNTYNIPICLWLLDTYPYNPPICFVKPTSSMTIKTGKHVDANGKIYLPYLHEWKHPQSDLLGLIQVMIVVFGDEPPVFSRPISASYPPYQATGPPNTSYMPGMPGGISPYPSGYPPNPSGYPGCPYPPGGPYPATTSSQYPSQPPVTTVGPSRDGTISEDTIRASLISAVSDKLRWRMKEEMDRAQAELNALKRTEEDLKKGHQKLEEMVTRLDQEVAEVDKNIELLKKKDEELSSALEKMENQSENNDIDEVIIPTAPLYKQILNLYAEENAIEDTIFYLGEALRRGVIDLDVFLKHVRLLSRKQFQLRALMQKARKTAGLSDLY
ATP-dependent DNA helicase Q1 (Homo sapiens), sequence (P46063 whole entry, looked up): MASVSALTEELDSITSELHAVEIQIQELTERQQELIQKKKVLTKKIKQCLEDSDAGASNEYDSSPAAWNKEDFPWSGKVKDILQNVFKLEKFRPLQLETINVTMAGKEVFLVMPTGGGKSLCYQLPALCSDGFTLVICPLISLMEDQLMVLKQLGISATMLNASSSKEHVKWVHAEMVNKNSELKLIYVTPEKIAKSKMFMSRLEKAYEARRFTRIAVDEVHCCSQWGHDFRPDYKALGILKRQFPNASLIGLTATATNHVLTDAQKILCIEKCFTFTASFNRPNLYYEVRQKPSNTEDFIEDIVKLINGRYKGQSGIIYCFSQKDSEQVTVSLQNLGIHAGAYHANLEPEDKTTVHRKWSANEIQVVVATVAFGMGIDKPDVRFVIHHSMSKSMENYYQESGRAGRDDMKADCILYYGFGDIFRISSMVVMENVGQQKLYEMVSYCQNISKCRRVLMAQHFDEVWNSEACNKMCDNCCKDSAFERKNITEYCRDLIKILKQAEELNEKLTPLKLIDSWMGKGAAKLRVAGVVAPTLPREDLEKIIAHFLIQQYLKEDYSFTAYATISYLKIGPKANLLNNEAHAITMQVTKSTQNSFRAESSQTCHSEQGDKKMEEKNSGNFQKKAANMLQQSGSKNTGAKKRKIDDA
ATP-dependent 6-phosphofructokinase (Trypanosoma brucei brucei), sequence (O15648 whole entry, looked up): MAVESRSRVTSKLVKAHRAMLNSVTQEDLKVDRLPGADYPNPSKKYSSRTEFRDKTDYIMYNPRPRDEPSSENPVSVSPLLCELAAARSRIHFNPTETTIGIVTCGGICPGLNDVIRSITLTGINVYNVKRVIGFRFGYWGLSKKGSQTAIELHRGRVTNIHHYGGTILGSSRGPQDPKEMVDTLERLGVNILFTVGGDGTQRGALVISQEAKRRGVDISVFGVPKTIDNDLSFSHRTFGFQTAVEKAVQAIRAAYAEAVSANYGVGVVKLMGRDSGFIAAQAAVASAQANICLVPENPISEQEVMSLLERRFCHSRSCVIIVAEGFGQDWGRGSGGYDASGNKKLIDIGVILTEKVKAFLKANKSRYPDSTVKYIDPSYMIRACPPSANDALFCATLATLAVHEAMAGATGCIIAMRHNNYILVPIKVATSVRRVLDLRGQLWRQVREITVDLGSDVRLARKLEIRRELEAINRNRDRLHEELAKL
M-phase phosphoprotein 8 (Homo sapiens), sequence (Q99549 whole entry, looked up): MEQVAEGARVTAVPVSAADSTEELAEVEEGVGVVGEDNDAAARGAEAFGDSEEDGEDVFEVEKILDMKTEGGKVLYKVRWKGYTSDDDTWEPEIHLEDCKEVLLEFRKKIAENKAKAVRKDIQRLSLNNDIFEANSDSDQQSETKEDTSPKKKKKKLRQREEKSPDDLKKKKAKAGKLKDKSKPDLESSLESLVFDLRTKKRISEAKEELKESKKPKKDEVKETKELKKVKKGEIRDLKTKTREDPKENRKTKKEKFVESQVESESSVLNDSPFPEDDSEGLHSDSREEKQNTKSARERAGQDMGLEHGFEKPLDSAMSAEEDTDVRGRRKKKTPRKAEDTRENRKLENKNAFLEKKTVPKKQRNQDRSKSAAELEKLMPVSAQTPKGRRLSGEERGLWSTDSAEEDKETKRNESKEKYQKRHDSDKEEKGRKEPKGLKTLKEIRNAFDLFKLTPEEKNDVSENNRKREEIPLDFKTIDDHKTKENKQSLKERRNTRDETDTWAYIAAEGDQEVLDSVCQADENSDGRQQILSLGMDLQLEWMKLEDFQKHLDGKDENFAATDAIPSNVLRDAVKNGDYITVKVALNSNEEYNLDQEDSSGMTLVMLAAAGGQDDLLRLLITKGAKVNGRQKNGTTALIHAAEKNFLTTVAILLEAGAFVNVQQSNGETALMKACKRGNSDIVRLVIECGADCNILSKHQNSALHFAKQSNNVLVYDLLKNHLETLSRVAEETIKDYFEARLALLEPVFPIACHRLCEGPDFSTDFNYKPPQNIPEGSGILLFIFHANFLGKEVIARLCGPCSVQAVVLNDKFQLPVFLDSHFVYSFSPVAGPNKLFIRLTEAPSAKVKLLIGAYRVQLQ
Ubiquitin carboxyl-terminal hydrolase 2 (Homo sapiens), sequence (O75604 whole entry, looked up): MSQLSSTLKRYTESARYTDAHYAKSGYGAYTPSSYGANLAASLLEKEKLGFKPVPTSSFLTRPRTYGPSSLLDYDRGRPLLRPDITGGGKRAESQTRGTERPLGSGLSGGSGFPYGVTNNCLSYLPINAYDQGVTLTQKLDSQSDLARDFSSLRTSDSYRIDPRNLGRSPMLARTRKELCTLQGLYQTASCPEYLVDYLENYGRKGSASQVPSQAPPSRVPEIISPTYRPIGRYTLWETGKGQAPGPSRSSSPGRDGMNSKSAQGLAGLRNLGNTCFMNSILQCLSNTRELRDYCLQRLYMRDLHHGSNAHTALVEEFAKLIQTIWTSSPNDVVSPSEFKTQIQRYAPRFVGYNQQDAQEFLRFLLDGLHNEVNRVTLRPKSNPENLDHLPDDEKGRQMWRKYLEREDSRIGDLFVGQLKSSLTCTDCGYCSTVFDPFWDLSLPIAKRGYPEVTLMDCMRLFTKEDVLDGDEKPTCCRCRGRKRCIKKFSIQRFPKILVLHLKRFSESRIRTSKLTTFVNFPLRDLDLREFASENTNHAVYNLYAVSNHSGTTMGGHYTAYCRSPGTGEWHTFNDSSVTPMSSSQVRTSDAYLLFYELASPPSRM
Ferritin light chain (Equus caballus), sequence (P02791 2-175 limits assumed): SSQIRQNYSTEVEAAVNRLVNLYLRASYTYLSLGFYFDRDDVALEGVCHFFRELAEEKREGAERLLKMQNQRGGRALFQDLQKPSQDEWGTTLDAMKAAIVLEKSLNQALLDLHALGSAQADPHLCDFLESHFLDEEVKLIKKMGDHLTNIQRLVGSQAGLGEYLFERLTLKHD
Beta-2 adrenergic receptor (Homo sapiens), sequence (P07550 whole entry, looked up): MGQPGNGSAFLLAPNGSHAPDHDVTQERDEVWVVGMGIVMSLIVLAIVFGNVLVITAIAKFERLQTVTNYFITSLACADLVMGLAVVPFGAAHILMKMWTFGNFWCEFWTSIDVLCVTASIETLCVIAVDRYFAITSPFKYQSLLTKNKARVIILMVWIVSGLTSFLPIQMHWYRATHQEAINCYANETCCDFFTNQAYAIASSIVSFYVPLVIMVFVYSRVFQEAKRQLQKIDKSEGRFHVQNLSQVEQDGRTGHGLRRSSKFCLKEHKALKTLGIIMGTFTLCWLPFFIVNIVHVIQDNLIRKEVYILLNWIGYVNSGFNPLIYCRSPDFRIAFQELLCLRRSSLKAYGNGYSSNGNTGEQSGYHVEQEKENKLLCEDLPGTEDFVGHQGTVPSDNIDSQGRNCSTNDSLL
Thioredoxin reductase 1, cytoplasmic (Rattus norvegicus), sequence (O89049 whole entry, looked up): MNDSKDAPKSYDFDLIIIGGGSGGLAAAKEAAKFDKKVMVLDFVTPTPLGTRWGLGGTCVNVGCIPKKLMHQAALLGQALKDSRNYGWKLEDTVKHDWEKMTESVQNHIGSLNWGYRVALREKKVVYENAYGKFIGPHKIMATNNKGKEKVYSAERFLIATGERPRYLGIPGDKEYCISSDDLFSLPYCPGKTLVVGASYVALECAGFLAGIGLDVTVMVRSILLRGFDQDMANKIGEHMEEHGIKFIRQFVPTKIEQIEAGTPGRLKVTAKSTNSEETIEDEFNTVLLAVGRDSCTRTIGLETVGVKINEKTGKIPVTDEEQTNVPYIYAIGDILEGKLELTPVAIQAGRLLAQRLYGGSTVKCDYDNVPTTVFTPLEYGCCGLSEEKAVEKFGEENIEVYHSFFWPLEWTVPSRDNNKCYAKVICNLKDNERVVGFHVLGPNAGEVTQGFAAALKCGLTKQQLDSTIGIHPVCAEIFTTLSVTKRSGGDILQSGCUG
Flap endonuclease 1 (Homo sapiens), sequence (P39748 whole entry, looked up): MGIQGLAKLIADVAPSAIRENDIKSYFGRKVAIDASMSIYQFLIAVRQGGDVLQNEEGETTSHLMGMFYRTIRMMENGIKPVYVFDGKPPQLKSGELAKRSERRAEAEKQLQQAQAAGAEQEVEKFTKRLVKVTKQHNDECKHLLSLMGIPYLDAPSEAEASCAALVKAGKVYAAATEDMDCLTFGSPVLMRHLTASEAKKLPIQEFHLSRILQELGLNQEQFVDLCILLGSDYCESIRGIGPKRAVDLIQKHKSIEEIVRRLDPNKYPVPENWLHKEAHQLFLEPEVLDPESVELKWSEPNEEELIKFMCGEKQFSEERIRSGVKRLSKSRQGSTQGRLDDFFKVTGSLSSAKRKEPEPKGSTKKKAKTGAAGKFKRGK

CN/C(=C\[N+](=O)[O-])NCCSCc1ccc(CN(C)C)o1
inactive: [1] | [2] | [3] | [4] | [5] | [6] | [7] | [8] | [9] | [10] | [11] | [12] | [13] | [14]

CC(C)(C)NCC(O)c1cc(O)cc(O)c1 (stereo unspecified)
inactive: [1] | [2] | [3] | [4] | [5] | [6] | [7] | [8] | [9] | [10] | [11] | [12] | [13] | [14] | [15] | [16]

CN(C(=O)CCCOc1ccc2[nH]c(=O)ccc2c1)C1CCCCC1
inactive: [1] | [2] | [3] | [4] | [5] | [6] | [7] | [8] | [9] | [10] | [17] | [18] | [14] | [15]

CC[N+](C)(C)c1cccc(O)c1
inactive: [1] | [2] | [3] | [4] | [5] | [6] | [7] | [8] | [9] | [10] | [11] | [18] | [13] | [19] | [16]

COc1ccc(CN(CCN(C)C)c2ccccn2)cc1
inactive: [1] | [2] | [3] | [4] | [5] | [6] | [7] | [8] | [9] | [10] | [11] | [18] | [12] | [13] | [14] | [15] | [16]

CCN(Cc1ccncc1)C(=O)C(CO)c1ccccc1 (stereo unspecified)
inactive: [1] | [2] | [3] | [4] | [5] | [6] | [7] | [8] | [10] | [11] | [17] | [18] | [12] | [14] | [15] | [16]

CCCCNc1ccc(C(=O)OCCN(C)C)cc1
inactive: [1] | [2] | [3] | [4] | [5] | [6] | [8] | [9] | [10] | [11] | [17] | [13] | [19] | [14] | [15] | [16]

Cc1nnc(SCC2=C(C(=O)O)N3C(=O)[C@@H](NC(=O)Cn4cnnn4)[C@H]3SC2)s1
inactive: [1] | [2] | [3] | [4] | [5] | [6] | [7] | [9] | [10] | [11] | [17] | [12] | [19]

COCCc1ccc(OCC(O)CNC(C)C)cc1 (stereo unspecified)
inactive: [1] | [2] | [3] | [4] | [5] | [6] | [7] | [8] | [10] | [11] | [12] | [19] | [14] | [15] | [16]
